NTR1 ag: NTR1 (human) agonism; hit rate 0.17% among 330,000; P30989; activation, % at 20 µM; NTR1-U2OS beta-arrestin-GFP spot imaging, agonist mode;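 active = activation at or above 40% of the spot to cytoplasm intensity ratio, with at least 20 cells analyzed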;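 note: 0% = DMSO without peptide and 100% = 100 nM NTR1 peptide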
Target sequence (P30989 whole entry, looked up): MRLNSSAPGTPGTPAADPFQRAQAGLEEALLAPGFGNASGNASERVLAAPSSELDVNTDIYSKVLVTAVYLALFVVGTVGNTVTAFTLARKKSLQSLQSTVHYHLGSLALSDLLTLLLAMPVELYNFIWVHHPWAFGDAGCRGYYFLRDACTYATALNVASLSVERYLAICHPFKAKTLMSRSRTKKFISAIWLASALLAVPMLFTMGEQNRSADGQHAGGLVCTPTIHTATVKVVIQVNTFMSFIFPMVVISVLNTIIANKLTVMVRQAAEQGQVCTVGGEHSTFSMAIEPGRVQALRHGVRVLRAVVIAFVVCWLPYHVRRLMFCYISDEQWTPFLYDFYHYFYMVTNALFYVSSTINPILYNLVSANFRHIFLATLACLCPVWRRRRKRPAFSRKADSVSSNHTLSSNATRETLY
Platelet DG rel: platelet dense granule release activity; human platelet-rich plasma, SFLLRN dense granule ATP release, luminescence; hit rate 0.22% among 300,000; AID 1663; inhibition, %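 (compounds screened at 7.5 µM in platelet-rich plasma)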;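 active = mean replicate score, as percent of positive control, at or above 50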
GRK2 aptamer HTS: human GRK2 inhibition via aptamer displacement. bead flow cytometry, FAM-aptamer displacement from GRK2. inhibition of aptamer binding, % at 10 µM. hit rate 0.59% among 330,000. AID 488847;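 active = inhibition of aptamer binding above 40%, roughly 3 SD of noise, on plates passing a quality check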;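 note: median bead fluorescence of bound FAM aptamer so fluorescent compounds give negative values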
MIN6 prolif-1: inducers of beta-cell replication in MIN6 cells | AID 2380 | proliferation, % at 10 µM | hit rate 0.29% among 330,000 | MIN6 cells proliferation, ATPlite luminescence, 48 h; cells starved in 0.2% serum; 100% = growth in 10% serum;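 active = compounds whose signal lies at least 3.5 SD above the mean of all wells on their plate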;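 note: 0% = DMSO-treated cells in low-serum medium and 100% = 10% serum control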
MIN6 prolif-2: MIN6 beta-cell replication induction, confirmed. shares compounds with MIN6 prolif-1. MIN6 beta-cell proliferation, ATPlite luminescence, 48 h; cells kept in 0.2% serum; scaled between 0.2% and 10% serum. proliferation increase, % at 50 µM. 920 tested, under 10 active. AID 463095;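 active = proliferation increase above 40% at any of the four tested concentrations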
Numbers without * were called inactive; / = no result given; ! = a repeat was not active. Most compounds without a hit are left out; they make up all but 1.2% or so of the library.

SMILES	NTR1 ag	Platelet DG rel	GRK2 aptamer HTS	MIN6 prolif-1	MIN6 prolif-2
Oc1c(Br)cc(/C=N/n2c(-c3ccccc3)n[nH]c2=S)c(O)c1Br	/	21.0	3.0	/	/
CCOc1ccc2nc(SCC(=O)N3CCCCCC3)c(C#N)cc2c1	2.2	2.5	0.0	5.3*	-0.2
Cc1nn(C)cc1S(=O)(=O)Nc1ncccn1	-1.2	-6.4	3.0	-3.0	/
Cn1c(-c2nonc2N)nc2ccccc21	-0.2	3.5	0.0	-2.2	/
Cc1cc[n+](C(C)C(=O)c2ccc(-c3ccccc3)cc2)cc1 (configuration not stated)	0.7	0.3	0.0	-7.3	/
O=C(Nc1cccc(S(=O)(=O)N2CCOCC2)c1)c1cc([N+](=O)[O-])ccc1N1CCOCC1	0.0	17.4	0.0	1.1	/
Oc1ccc(C[C@H]2CNCCN2CCCCC2CCCCC2)cc1	9.4	13.0	2.0	-8.0	/
COC(=O)c1sccc1NC(=O)c1ccc(OC)cc1OC	3.2	-8.8	0.0	7.8*	-3.1
Nc1ccc(C(=O)N/N=C\c2ccc(OC(=O)c3ccccc3Cl)cc2)cc1	-0.7	2.9	0.0	-2.7	/
CCCCNC(=S)NNC(=O)c1csc(C)c1CC	-1.7	1.4	1.0	0.0*	-2.3
CCCn1c(-c2nonc2N)nc2ccccc21	-1.8	1.6	1.0	9.0*	-0.6
CN1CCN(C(=O)CCCN2C(=O)/C(=C/c3ccccc3)SC2=S)CC1	0.2	-6.7	0.0	7.5*	-6.3
NC(=O)c1[nH]cnc1N	-0.5	1.0	7.0	12.2*!	-1.4
CCOc1cc(/C=N/n2nnnc2N)ccc1OCc1c(C)no[n+]1[O-]	-0.8	1.0	0.0	0.0*	3.0
COc1ccc(/C(C)=N/NC(=O)C(NC(=O)c2ccccc2)c2n[nH]c(=O)c3ccccc23)c(OC)c1 (configuration not stated)	2.7	3.5	2.0	6.8*	4.4
COc1ccc(/C=N\NC(=O)CNC(=O)C2COc3ccccc3O2)cc1[N+](=O)[O-] (configuration not stated)	0.4	-4.6	2.0	13.6*	-1.1
CCN1/C(=C/c2ccc3cc(C)ccc3[n+]2CC)Sc2cc(C)c(C)cc21	-4.2	/	/	-5.4	/
CC1CCC(C(C)C)C(OC(=O)Cn2c(-c3ccccc3)[n+](C)c3ccccc32)C1 (configuration not stated)	9.4	-10.8	0.0	0.0	/
NC(=O)Nc1ccc(C(=O)OCC(=O)Nc2cccc(S(=O)(=O)NC3=NCCC3)c2)cc1	0.6	/	0.0	0.1	/
Cc1ccc(NC(=O)c2ccc(C)c(S(=O)(=O)N3CCOCC3)c2)nc1	-1.7	1.9	1.0	12.9*	-3.4
CN(Cc1cn(C)nc1-c1cccc(Cl)c1)Cc1nccn1C	1.0	-1.7	1.0	-0.2	/
Cc1ccc(C)c(S(=O)(=O)NC2CCS(=O)(=O)C2)c1 (configuration not stated)	-0.1	1.3	0.0	11.7*	-2.2
COc1ccc(CN2CCCCC2c2cccnc2)c(OC)c1C (configuration not stated)	0.0	-3.5	0.0	6.7*	-0.7
O=C(OCCCc1cc2ccccc2c(=O)o1)N1CCOCC1	-1.0	/	0.0	7.8*	4.0
O=[N+]([O-])c1cnc(N2CCCCC2)c([N+](=O)[O-])c1	-0.6	5.6	1.0	-0.8	/
SMILES	NTR1 ag	Platelet DG rel	GRK2 aptamer HTS	MIN6 prolif-1	MIN6 prolif-2
Cc1cccc(-n2c(SCC(=O)NCC3CCCO3)nc3ccccc3c2=O)c1C (configuration not stated)	0.4	/	0.0	3.3	/
CCn1c(CNC(=O)c2cccc(C)c2)nnc1SCC(=O)Nc1nnc(C)s1	-1.3	21.6	0.0	3.0	/
COc1cc(NC(=O)CN(c2ccc(C)cc2)S(=O)(=O)c2c(C)n[nH]c2C)cc(OC)c1	-3.4	/	0.0	0.0*	-6.2
NS(=O)(=O)c1ccc(NC(=O)c2ccc3c(c2)CCCC3)cc1	0.3	-9.4	0.0	5.3*	-0.4
COc1cc(CNCc2ccccc2)cc(Cl)c1OC	3.3	4.6	0.0	-0.6	/
CCOC(=O)c1c(-c2cccs2)csc1NC(C)=O	2.5	-1.8	1.0	12.7*	-6.2
COc1ccccc1CNC(=O)COC(=O)c1ccccc1SCC(=O)N1CCCC1	0.9	-2.5	2.0	3.1	/
COc1ccc(NC(=O)/C(C#N)=C/c2ccc(OCCN3CCOCC3)c(OC)c2)c(OC)c1	1.7	11.1	5.0	11.3*	-2.2
Nc1ccc(NC(=O)CCN2CCOCC2)cc1	0.8	-2.7	1.0	-0.1	/
COc1cc(C(=O)OCC(=O)NC2CCCCCC2)ccc1OCC(C)C	1.0	7.0	0.0	11.4*	-0.7
Cc1[nH]nc2ncc(C(=O)c3ccccc3O)cc12	-0.8	-2.0	2.0	11.9*	2.5
COc1ccc(CC(=O)Nc2nn(C)c3nc4c(C)cccc4cc23)cc1	-0.2	-35.1	3.0	-2.4	/
COCCNC(=O)C(c1ccc(F)cc1)N(Cc1cccs1)C(=O)CCC(=O)Nc1ccccn1 (configuration not stated)	-0.4	-1.2	3.0	5.5*	-2.3
COc1ccc(/C(C)=N/NC(=O)CNC(=O)c2cccnc2)c(OC)c1	-0.6	-2.9	2.0	6.4*	1.4
O=C(CSc1nc(C(F)(F)F)cc(=O)[nH]1)Nc1cccc2ccccc12	0.8	-39.0	2.0	2.8	/
Fc1cccc(Nc2nc3ccccc3n3nnnc23)c1	1.8	10.0	1.0	12.6*	4.5
Cc1ccc(Nc2nc(NCC3CCCO3)nc(N)c2[N+](=O)[O-])cc1C (configuration not stated)	12.3	-15.1	5.0	0.0*	-0.1
Cc1cccc(N2CCN(C(=O)c3cc(S(=O)(=O)N4CCCC4)cn3C)CC2)c1C	3.8	36.2	2.0	2.8	/
COc1ccccc1NC(=O)CCCN1C(=O)C(c2ccccc2)Oc2cccnc21 (configuration not stated)	-1.5	-20.2	1.0	12.6*	-6.1
CCN(CC)C(=O)[C@]1(c2ccccc2)C[C@@H]1CN	1.8	-3.0	3.0	12.2*	0.7
CCOc1ccc2c(c1)C(=O)c1cc(OCC(=O)O)ccc1-2	1.6	-10.0	0.0	-4.5	/
Nc1c(C(=O)CSc2n[nH]c(-c3ccccc3)n2)c(=O)[nH]c(=O)n1C1CC1	-0.7	/	/	9.8	/
COc1ccc(C(=O)NC(=O)COC(=O)C2CC2C)cc1 (configuration not stated)	-1.6	/	0.0	2.7	/
C=CCn1c(Cc2c(C)[nH]c3ccccc23)nnc1SCC(=O)NCc1ccc(F)cc1	1.0	13.2	2.0	6.9*	-5.4

Screening data as filed in PubChem.
